Among the data in PMC11006913 are binding signal values, retold here.

Assay in all cases: PBM; 200 nM protein, PBS
What all share (details): dsDNA, one strand shown

For assay [1], the target named is HESX1 (Homo sapiens, UniProt Q9UBX0 95-180, R165K).
The target of assay [2] is SHOX (Homo sapiens, UniProt O15266 103-189).
Assay [3] concerns the target ALX4 (Homo sapiens, UniProt Q9H161 200-286).
Assay [4] has as its target PRRX1 (Homo sapiens, UniProt P54821 80-166, F113S).
Assay [5] addresses ALX4 (Homo sapiens, UniProt Q9H161 200-286, Q225E).
The target of assay [6] is HESX1 (Homo sapiens, UniProt Q9UBX0 95-180).
The target in assay [7] is MSX2 (Homo sapiens, UniProt P35548 130-214, R199I).
Assay [8] has as its target ALX1 (Homo sapiens, UniProt Q15699 118-204, L144V).
For assay [9], the target named is SHOX (Homo sapiens, UniProt O15266 103-189, R173C).
The target of assay [10] is ALX1 (Homo sapiens, UniProt Q15699 118-204, L144R).
Assay [11] addresses PROP1 (Homo sapiens, UniProt O75360 56-141).
For assay [12], the target named is HESX1 (Homo sapiens, UniProt Q9UBX0 95-180, R109Q).
The target of assay [13] is PROP1 (Homo sapiens, UniProt O75360 56-141, R99H).
In another assay the target is ALX3 (Homo sapiens, UniProt O95076 139-225, L168Q).
Assay [14] concerns the target HESX1 (Homo sapiens, UniProt Q9UBX0 95-180, P111T).
Assay [15] deals with PROP1 (Homo sapiens, UniProt O75360 56-141, F88S).
Assay [16] addresses MSX2 (Homo sapiens, UniProt P35548 130-214, F161Y).
The target in assay [17] is HESX1 (Homo sapiens, UniProt Q9UBX0 95-180, F115L).
In assay [18] the target is ALX1 (Homo sapiens, UniProt Q15699 118-204).
Assay [19] has as its target PRRX1 (Homo sapiens, UniProt P54821 80-166).

Sequence of HESX1 (Homo sapiens, UniProt Q9UBX0 95-180, F115L) (Q9UBX0 95-180 F115L): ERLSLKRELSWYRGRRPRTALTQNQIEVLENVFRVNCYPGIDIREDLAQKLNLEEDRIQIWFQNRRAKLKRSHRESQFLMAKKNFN
Sequence of HESX1 (Homo sapiens, UniProt Q9UBX0 95-180) (Q9UBX0 95-180): as the sequence (Q9UBX0 95-180 F115L) above, with L21F counted along it
Sequence of SHOX (Homo sapiens, UniProt O15266 103-189, R173C) (O15266 103-189 R173C): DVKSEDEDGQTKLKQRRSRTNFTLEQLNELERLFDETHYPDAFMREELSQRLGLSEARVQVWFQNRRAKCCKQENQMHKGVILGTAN
Sequence of ALX1 (Homo sapiens, UniProt Q15699 118-204, L144V) (Q15699 118-204 L144V): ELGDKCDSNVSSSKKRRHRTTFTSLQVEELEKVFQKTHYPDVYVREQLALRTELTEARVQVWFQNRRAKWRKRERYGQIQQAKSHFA
Sequence of ALX1 (Homo sapiens, UniProt Q15699 118-204, L144R) (Q15699 118-204 L144R): as the sequence (Q15699 118-204 L144V) above, with V27R counted along it
Sequence of ALX4 (Homo sapiens, UniProt Q9H161 200-286) (Q9H161 200-286): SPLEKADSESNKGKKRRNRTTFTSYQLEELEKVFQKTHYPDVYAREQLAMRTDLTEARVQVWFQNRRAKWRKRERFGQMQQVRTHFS
Sequence of MSX2 (Homo sapiens, UniProt P35548 130-214, F161Y) (P35548 130-214 F161Y): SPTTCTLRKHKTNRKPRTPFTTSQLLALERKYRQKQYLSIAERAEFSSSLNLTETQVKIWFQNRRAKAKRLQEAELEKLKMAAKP
Sequence of ALX1 (Homo sapiens, UniProt Q15699 118-204) (Q15699 118-204): as the sequence (Q15699 118-204 L144V) above, with V27L counted along it
Sequence of HESX1 (Homo sapiens, UniProt Q9UBX0 95-180, R109Q) (Q9UBX0 95-180 R109Q): as the sequence (Q9UBX0 95-180 F115L) above, with R15Q, L21F counted along it
Sequence of PROP1 (Homo sapiens, UniProt O75360 56-141) (O75360 56-141): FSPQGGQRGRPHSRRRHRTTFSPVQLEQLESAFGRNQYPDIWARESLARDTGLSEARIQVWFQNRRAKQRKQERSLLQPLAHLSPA
Sequence of ALX3 (O95076 139-225 L168Q): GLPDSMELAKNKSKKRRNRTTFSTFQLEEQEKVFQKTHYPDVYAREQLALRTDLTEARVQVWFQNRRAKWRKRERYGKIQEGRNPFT
Sequence of HESX1 (Homo sapiens, UniProt Q9UBX0 95-180, R165K) (Q9UBX0 95-180 R165K): as the sequence (Q9UBX0 95-180 F115L) above, with L21F, R71K counted along it
Sequence of MSX2 (Homo sapiens, UniProt P35548 130-214, R199I) (P35548 130-214 R199I): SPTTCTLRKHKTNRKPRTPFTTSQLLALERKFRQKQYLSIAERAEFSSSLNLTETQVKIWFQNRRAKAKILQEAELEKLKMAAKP
Sequence of PRRX1 (Homo sapiens, UniProt P54821 80-166) (P54821 80-166): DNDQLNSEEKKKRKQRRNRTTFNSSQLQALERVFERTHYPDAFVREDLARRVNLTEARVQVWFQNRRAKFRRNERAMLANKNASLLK
Sequence of HESX1 (Homo sapiens, UniProt Q9UBX0 95-180, P111T) (Q9UBX0 95-180 P111T): as the sequence (Q9UBX0 95-180 F115L) above, with P17T, L21F counted along it
Sequence of PROP1 (Homo sapiens, UniProt O75360 56-141, F88S) (O75360 56-141 F88S): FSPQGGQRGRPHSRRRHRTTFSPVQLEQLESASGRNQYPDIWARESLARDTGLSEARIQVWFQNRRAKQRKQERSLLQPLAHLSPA
Sequence of ALX4 (Homo sapiens, UniProt Q9H161 200-286, Q225E) (Q9H161 200-286 Q225E): as the sequence (Q9H161 200-286) above, with Q26E counted along it
Sequence of PROP1 (Homo sapiens, UniProt O75360 56-141, R99H) (O75360 56-141 R99H): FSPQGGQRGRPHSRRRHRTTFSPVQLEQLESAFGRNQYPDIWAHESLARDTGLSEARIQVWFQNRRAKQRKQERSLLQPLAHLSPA
Sequence of SHOX (Homo sapiens, UniProt O15266 103-189) (O15266 103-189): as the sequence (O15266 103-189 R173C) above, with C71R counted along it
Sequence of PRRX1 (Homo sapiens, UniProt P54821 80-166, F113S) (P54821 80-166 F113S): as the sequence (P54821 80-166) above, with F34S counted along it

As for GCCAATTA, the binding signal was 13.5 upbm affinity estimate (log intensity, higher = more binding, comparable within an allelic series) with HESX1 [1]; 12.5 upbm affinity estimate (log intensity, higher = more binding, comparable within an allelic series) with SHOX [2]; 14 upbm affinity estimate (log intensity, higher = more binding, comparable within an allelic series) in the assay with ALX4 [3]; 11.2 upbm affinity estimate (log intensity, higher = more binding, comparable within an allelic series) with PRRX1 [4]; 13.6 upbm affinity estimate (log intensity, higher = more binding, comparable within an allelic series) in the assay with ALX4 [5]; 13.3 upbm affinity estimate (log intensity, higher = more binding, comparable within an allelic series) in the assay with HESX1 [6]. The binding signal with MSX2 [7] is 13 upbm affinity estimate (log intensity, higher = more binding, comparable within an allelic series); with ALX1 [8] it was 11.9 upbm affinity estimate (log intensity, higher = more binding, comparable within an allelic series); with SHOX [9], 9.95 upbm affinity estimate (log intensity, higher = more binding, comparable within an allelic series); in the assay with ALX1 [10], 11.7 upbm affinity estimate (log intensity, higher = more binding, comparable within an allelic series); with PROP1 [11] it was 11.6 upbm affinity estimate (log intensity, higher = more binding, comparable within an allelic series); with HESX1 [12], 10.3 upbm affinity estimate (log intensity, higher = more binding, comparable within an allelic series). The binding signal with PROP1 [13] is 11.9 upbm affinity estimate (log intensity, higher = more binding, comparable within an allelic series); with ALX3, 10.9 upbm affinity estimate (log intensity, higher = more binding, comparable within an allelic series); in the assay with HESX1 [14], 12.1 upbm affinity estimate (log intensity, higher = more binding, comparable within an allelic series); in the assay with PROP1 [15] it was 7.64 upbm affinity estimate (log intensity, higher = more binding, comparable within an allelic series); in the assay with MSX2 [16] it was 13.6 upbm affinity estimate (log intensity, higher = more binding, comparable within an allelic series); with HESX1 [17] it was 7.99 upbm affinity estimate (log intensity, higher = more binding, comparable within an allelic series). In addition, the binding signal was 12.6 upbm affinity estimate (log intensity, higher = more binding, comparable within an allelic series) with ALX1 [18] and 13.3 upbm affinity estimate (log intensity, higher = more binding, comparable within an allelic series) with PRRX1 [19].
As for AATTAGCA, the binding signal in the assay with HESX1 [1] is 11.6 upbm affinity estimate (log intensity, higher = more binding, comparable within an allelic series); in the assay with SHOX [2], 11.6 upbm affinity estimate (log intensity, higher = more binding, comparable within an allelic series); in the assay with ALX4 [3], 13.6 upbm affinity estimate (log intensity, higher = more binding, comparable within an allelic series); with PRRX1 [4], 11 upbm affinity estimate (log intensity, higher = more binding, comparable within an allelic series); with ALX4 [5] it was 12.7 upbm affinity estimate (log intensity, higher = more binding, comparable within an allelic series); with HESX1 [6] it was 11.6 upbm affinity estimate (log intensity, higher = more binding, comparable within an allelic series). In addition, the binding signal is 12.2 upbm affinity estimate (log intensity, higher = more binding, comparable within an allelic series) in the assay with MSX2 [7]; 11.5 upbm affinity estimate (log intensity, higher = more binding, comparable within an allelic series) in the assay with ALX1 [8]; 9.43 upbm affinity estimate (log intensity, higher = more binding, comparable within an allelic series) with SHOX [9]; 11.1 upbm affinity estimate (log intensity, higher = more binding, comparable within an allelic series) with ALX1 [10]; 11.1 upbm affinity estimate (log intensity, higher = more binding, comparable within an allelic series) with PROP1 [11]; 8.94 upbm affinity estimate (log intensity, higher = more binding, comparable within an allelic series) in the assay with HESX1 [12]. Also, the binding signal in the assay with PROP1 [13] is 10.9 upbm affinity estimate (log intensity, higher = more binding, comparable within an allelic series); with ALX3, 10.3 upbm affinity estimate (log intensity, higher = more binding, comparable within an allelic series); with HESX1 [14] it was 10.4 upbm affinity estimate (log intensity, higher = more binding, comparable within an allelic series); in the assay with PROP1 [15], 7.78 upbm affinity estimate (log intensity, higher = more binding, comparable within an allelic series); with HESX1 [17], 7.45 upbm affinity estimate (log intensity, higher = more binding, comparable within an allelic series); with ALX1 [18], 12.2 upbm affinity estimate (log intensity, higher = more binding, comparable within an allelic series). Further, the binding signal with PRRX1 [19] is 13.2 upbm affinity estimate (log intensity, higher = more binding, comparable within an allelic series).
In the case of ATAATTGG, the binding signal with HESX1 [1] is 13.5 upbm affinity estimate (log intensity, higher = more binding, comparable within an allelic series); in the assay with SHOX [2], 12.6 upbm affinity estimate (log intensity, higher = more binding, comparable within an allelic series); with ALX4 [3] it was 14 upbm affinity estimate (log intensity, higher = more binding, comparable within an allelic series); with PRRX1 [4] it was 11.5 upbm affinity estimate (log intensity, higher = more binding, comparable within an allelic series); with ALX4 [5], 13.7 upbm affinity estimate (log intensity, higher = more binding, comparable within an allelic series); with HESX1 [6] it was 13.4 upbm affinity estimate (log intensity, higher = more binding, comparable within an allelic series). In addition, the binding signal in the assay with MSX2 [7] is 13.1 upbm affinity estimate (log intensity, higher = more binding, comparable within an allelic series); in the assay with ALX1 [8], 12 upbm affinity estimate (log intensity, higher = more binding, comparable within an allelic series); in the assay with SHOX [9], 9.98 upbm affinity estimate (log intensity, higher = more binding, comparable within an allelic series); in the assay with ALX1 [10], 11.7 upbm affinity estimate (log intensity, higher = more binding, comparable within an allelic series); with PROP1 [11], 11.7 upbm affinity estimate (log intensity, higher = more binding, comparable within an allelic series); with HESX1 [12] it was 10 upbm affinity estimate (log intensity, higher = more binding, comparable within an allelic series). Also, the binding signal in the assay with PROP1 [13] is 12 upbm affinity estimate (log intensity, higher = more binding, comparable within an allelic series); with ALX3, 10.9 upbm affinity estimate (log intensity, higher = more binding, comparable within an allelic series); with HESX1 [14], 12.1 upbm affinity estimate (log intensity, higher = more binding, comparable within an allelic series); with PROP1 [15], 7.6 upbm affinity estimate (log intensity, higher = more binding, comparable within an allelic series); with MSX2 [16], 13.7 upbm affinity estimate (log intensity, higher = more binding, comparable within an allelic series); with HESX1 [17], 8.41 upbm affinity estimate (log intensity, higher = more binding, comparable within an allelic series). For the same sequence, the binding signal is 12.6 upbm affinity estimate (log intensity, higher = more binding, comparable within an allelic series) with ALX1 [18] and 13.4 upbm affinity estimate (log intensity, higher = more binding, comparable within an allelic series) with PRRX1 [19].
On to AATTAGTA, for which the binding signal with HESX1 [1] was 11.7 upbm affinity estimate (log intensity, higher = more binding, comparable within an allelic series); with SHOX [2], 11.6 upbm affinity estimate (log intensity, higher = more binding, comparable within an allelic series); with ALX4 [3], 13.7 upbm affinity estimate (log intensity, higher = more binding, comparable within an allelic series); with PRRX1 [4] it was 11.1 upbm affinity estimate (log intensity, higher = more binding, comparable within an allelic series); with ALX4 [5], 12.9 upbm affinity estimate (log intensity, higher = more binding, comparable within an allelic series); with HESX1 [6], 11.7 upbm affinity estimate (log intensity, higher = more binding, comparable within an allelic series). The binding signal is 12.3 upbm affinity estimate (log intensity, higher = more binding, comparable within an allelic series) with MSX2 [7]; 11.7 upbm affinity estimate (log intensity, higher = more binding, comparable within an allelic series) with ALX1 [8]; 9.25 upbm affinity estimate (log intensity, higher = more binding, comparable within an allelic series) with SHOX [9]; 11.2 upbm affinity estimate (log intensity, higher = more binding, comparable within an allelic series) in the assay with ALX1 [10]; 11 upbm affinity estimate (log intensity, higher = more binding, comparable within an allelic series) with PROP1 [11]; 9.01 upbm affinity estimate (log intensity, higher = more binding, comparable within an allelic series) in the assay with HESX1 [12]. The binding signal in the assay with PROP1 [13] was 11 upbm affinity estimate (log intensity, higher = more binding, comparable within an allelic series); in the assay with ALX3 it was 10.4 upbm affinity estimate (log intensity, higher = more binding, comparable within an allelic series); with HESX1 [14], 10.5 upbm affinity estimate (log intensity, higher = more binding, comparable within an allelic series); in the assay with PROP1 [15], 7.8 upbm affinity estimate (log intensity, higher = more binding, comparable within an allelic series); in the assay with MSX2 [16], 12.9 upbm affinity estimate (log intensity, higher = more binding, comparable within an allelic series); in the assay with HESX1 [17], 7.68 upbm affinity estimate (log intensity, higher = more binding, comparable within an allelic series). Further, in the assay with ALX1 [18], the binding signal was 12.3 upbm affinity estimate (log intensity, higher = more binding, comparable within an allelic series).
